# FBPA Giardia inh: inhibitors of Giardia lamblia fructose-1,6-bisphosphate aldolase; A8B2U2; purified Giardia FBPA; Potency, µM (top dose mostly 59.6 µM), for the others: top-dose activity, negative = inhibition, hits mostly inhibitors; 290,000 tested, 0.71% active; AID 2451; further: nearly all actives have a fitted effect of over 55% in size
# Target sequence (A8B2U2 whole entry, looked up): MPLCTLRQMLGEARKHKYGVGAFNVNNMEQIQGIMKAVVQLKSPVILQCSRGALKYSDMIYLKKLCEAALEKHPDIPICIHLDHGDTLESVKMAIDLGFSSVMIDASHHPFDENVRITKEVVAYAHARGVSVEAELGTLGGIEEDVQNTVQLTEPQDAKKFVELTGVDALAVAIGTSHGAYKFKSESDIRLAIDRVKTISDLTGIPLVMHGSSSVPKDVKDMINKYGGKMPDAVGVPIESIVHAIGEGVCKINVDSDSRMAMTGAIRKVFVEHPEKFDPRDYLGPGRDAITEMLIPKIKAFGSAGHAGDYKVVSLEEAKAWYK
#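 40 nM FBPA preincubated 10 min at RT with compound (up to 57.5 uM final), then substrate plus GAPDH/TPI/NAD/arsenate coupling and diaphorase/resazurin added. Fluorescence read after 20 min at RT, 525/598 nm.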
# AmpC inh detg: AmpC beta-lactamase inhibition with detergent present. AmpC hydrolysis of nitrocefin, absorbance 480 nm, 0.01% Triton. Potency, µM (highest dose often 114 µM), inactives show at the highest dose activity change, negative = inhibition, most hits filed as inhibitors. 370,000 tested, 0.041% active. AID 485294;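 further: 0% = no-compound wells and -100% = no-enzyme wells; nearly all actives have a fitted effect of over 25% in size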
# Target sequence (P00811 whole entry, looked up): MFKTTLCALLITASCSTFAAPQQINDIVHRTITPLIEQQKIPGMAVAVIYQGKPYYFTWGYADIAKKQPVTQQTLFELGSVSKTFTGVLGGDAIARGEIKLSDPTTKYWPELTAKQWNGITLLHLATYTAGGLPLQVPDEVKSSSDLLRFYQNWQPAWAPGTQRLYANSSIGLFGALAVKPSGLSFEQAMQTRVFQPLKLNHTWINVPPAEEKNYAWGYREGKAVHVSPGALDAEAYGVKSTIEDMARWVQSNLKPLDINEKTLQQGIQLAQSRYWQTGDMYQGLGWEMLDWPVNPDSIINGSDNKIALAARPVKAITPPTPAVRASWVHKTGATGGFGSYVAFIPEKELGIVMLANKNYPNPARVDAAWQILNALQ
#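 20 mM phosphate pH 7.0 + 0.01% (detergent screen) or 0.0001% Triton X-100; 5.3 nM AmpC reagent; cpd preinc 15 min RT; nitrocefin (800 uM stock) to start; A480 q20 s × 4 min; Activity was normalised to no-enzyme and no-compound control wells.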
# RE007 growth inh: less growth of the S. pombe RE007 Vpr strain. S. pombe RE007 Vpr strain, BacTiter-Glo ATP luminescence, 24 h. Potency, µM (highest dose often 92.2 µM), inactives show at the highest dose activity change, negative = less growth, hits mostly inhibitors. 360,000 tested, 0.21% active. AID 651644; active means well fitted falling curve with a large enough effect; inconclusive means small, poorly fitted or top-dose-only effect; inactive means no such curve, though single readings can be large or run the other way; further: nearly all actives have a fitted effect of over 50% in size
#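 Fission yeast RE007 carrying one integrated HIV-1 vpr copy, seeded at OD 0.01 in PMG+AL medium with 23 nL pinned compound. Grown 24 h at 30 degrees; viability read by BacTiter-Glo luminescence after 5 min.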
# Sm TGR block: inhibitors of Schistosoma mansoni thioredoxin glutathione reductase. AID 485364. Q962Y6. purified TGR, DTNB reduction, TNB absorbance 405 nm. Potency, µM (highest dose often 114 µM), for inactives: at the top dose activity change, negative = inhibition, most hits filed as inhibitors. 360,000 tested, 3% active; further: nearly all actives have a fitted effect of over 60% in size
#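 Kinetic colorimetric format: TGR-catalysed, NADPH-driven DTNB reduction monitored via TNB absorbance. Enzyme dispensed at 20 nM; compound exposure 15 min at room temperature before reaction start.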
# AmpC no deterg: inhibitors of E. coli AmpC beta-lactamase without detergent. 330,000 tested, 0.52% active. Potency, µM (doses to about 57.1 µM), inactives show at the highest dose activity change, negative = inhibition, actives largely listed as inhibitors. AmpC nitrocefin hydrolysis, absorbance 480 nm, 0.0001% Triton. P00811;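 further: plate controls were no compound for no effect and no enzyme for full effect; nearly all actives have a fitted effect of over 20% in size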
#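 20 mM phosphate pH 7.0 + 0.01% (detergent screen) or 0.0001% Triton X-100; 5.3 nM AmpC reagent; cpd preinc 15 min RT; nitrocefin (800 uM stock) to start; A480 q20 s × 4 min; Activity was normalised to no-enzyme and no-compound control wells.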
# * marks the source's active call; other numbers are inactive results; u = inconclusive; x = not tested or not shown; ! = repeats disagree; [ ] = remark or other dose. The list is not random: actives were taken first. Their share in the collection is about 3.4%. Unless noted, the call rests on the fitted dose curve; in most records, active means well fitted curve in the direction sought with a large enough effect; inconclusive means small, poorly fitted or top-dose-only effect, or another doubt; inactive means no such curve, though single readings can be large; an effect the other way counts as inactive or inconclusive. Unless noted, on the % scale 0 is the no-effect control and ±100 the full control effect; potency means the concentration at half of the fitted maximal effect.
SMILES,FBPA Giardia inh,AmpC inh detg,RE007 growth inh,Sm TGR block,AmpC no deterg
CCOC(=O)c1ccc(NC(=O)c2ccc3c(c2)CCN3S(=O)(=O)c2ccc(Cl)cc2)cc1,x,26%,x,8%,x
Cc1ccc(C(=O)NCC(c2ccco2)S(=O)(=O)c2cccs2)cc1C (centres undefined),x,-2%,x,u,x
O=c1oc2ccccc2c(Nc2cc3ccccc3cc2O)c1[N+](=O)[O-],6.3µM*,4%,-18%,-29%,-30%
Nc1ncnc2c1ccn2[C@@H]1O[C@H](CO)[C@@H](O)[C@H]1O,8%,x,-2%,x,x
O=C1CC(Sc2cccs2)C(=O)N1c1ccccc1 (centres undefined),3%,-8%,u,6.3µM*,-20%
CN1CCC(NC(=O)c2cccs2)CC1,-1%,2%,5%,-1%,8.9µM*
O=C(CCCOc1ccccc1)N1CCN(C(=O)c2ccco2)CC1,7%,u,14%,-6%,-7%
O=C(NC(=S)NC1CCS(=O)(=O)C1)c1ccccc1 (centres undefined),x,6%,6%,2%,-6%
O=C1CC(N2CCSCC2)C(=O)N1c1ccccc1 (centres undefined),0%,8%,u,x,-10%
c1ccc2c(c1)nc1n2C2(N3CCOCC3)CCCC2C1N1CCOCC1 (centres undefined),-6%,2%,7%,32µM*,-42%
COC(=O)c1cccc(Nc2c(-c3ccc(O)c(OC)c3)nc3nc[nH]n23)c1,x,-1%,x,40µM*,x
CC(C)OCC(O)CSc1ccccn1 (centres undefined),-2%,9%,-10%,5%[11.4 µM],-8%
CCOc1cc(C=O)ccc1O,x,x,-16%,x,-17%
CCc1cccc(CC)c1NC(=O)c1ccccc1CCc1ccccc1,0%,u,-4%,1%,-14%
Cc1ccccc1CNC(=O)c1ccc(-c2nc(CS(=O)(=O)c3ccccc3)c(C)o2)cc1,x,22%,x,u,x
COC(=O)CN(Cc1ccco1)S(=O)(=O)c1ccccc1,-4%,3%,-2%,22µM*,-9%
Cc1ccc(C)c(NC(=O)C(Sc2nncn2C)c2ccccc2)c1 (centres undefined),2%,-16%,-23%,89µM*,-7%
CCc1ccccc1NC(=O)C1C2C=CC(O2)C1C(=O)O (centres undefined),-7%,-5%,-10%,18µM*,-8%
Cc1cc(F)ccc1S(=O)(=O)Nc1cc2c(C(=O)O)c(C)oc2c2ccccc12,x,24%,x,-17%,x
Cc1[nH][nH]c(=O)c1C(c1ccc(-c2cccc(Cl)c2)o1)c1c(C)[nH][nH]c1=O,5µM*,1%,-8%,7.1µM*,-35%
COc1cc2c(cc1OC)C(C1C(=O)CCCC1=O)N(C(=O)CCl)CC2 (centres undefined),-5%,-6%,-8%,-32%,-1%
CCC(Cn1nnc2ccccc2c1=O)NC(=O)Nc1ccc(C)cc1C (centres undefined),x,12%,x,-3%,x
COc1cccc(N2C(=O)CC(N3CCC(c4nc5ccccc5[nH]4)CC3)C2=O)c1 (centres undefined),11%,-7%,35µM*,-15%,12%
CCC(C)Sc1nc2c(cnn2-c2ccccc2)c(=O)[nH]1 (centres undefined),-6%,-8%,-6%,-7%,-19%
Cn1nnnc1SCCNCc1ccc(OCc2ccccc2Cl)cc1,x,-5%,x,-14%,x
SMILES,FBPA Giardia inh,AmpC inh detg,RE007 growth inh,Sm TGR block,AmpC no deterg
COCCn1c(C)cc(C(=O)COC(=O)c2ccc([N+](=O)[O-])o2)c1C,-28%,3%,-3%,35µM*,-2%
COc1ccccc1-c1nnc(SCC(=O)O)n1-c1ccc(C)cc1,10%,0%,18%,-10%,39%
CC(=O)Nc1ccc(SC[C@H](Cc2ccccc2)N2CCN(CC(C)C)CCC2=O)cc1,7%,-4%,1%,u,113%
O=C(NCC(c1cccs1)S(=O)(=O)c1ccccc1)c1ccc(C(F)(F)F)cc1 (centres undefined),x,-1%,x,3%,x
CC1CCc2sc(C(=O)Nc3ccc(C(N)=O)cc3)cc2C1 (centres undefined),-3%,6%,24%,3%,-19%
COc1cc(NC2c3ncccc3C(=O)N2Cc2ccco2)cc(OC)c1 (centres undefined),-28%,1%,-3%,45µM*,14%
CCOc1ccc(N2C(=O)CC(N(Cc3ccco3)C(=O)CC)C2=O)cc1 (centres undefined),-5%,-5%,-5%,x,0%
O=c1c(C(c2nnnn2C2CCCCC2)N2CCCCC2)coc2ccc(Cl)cc12 (centres undefined),4%,-2%,-15%,28µM*,-13%
COc1ccc(-c2nc3ccccc3s2)cc1NC(=O)c1cccc([N+](=O)[O-])c1C,x,-5%,x,-1%,x
Cc1ccc(CNCc2ccco2)cc1,u,-15%,-16%,u,-2%
CN=c1sc2ccccc2n1CC(O)c1ccccc1 (centres undefined),-8%,-8%,-17%,33%,-14%
N#CC1CN(Cc2ccccc2)CN(Cc2ccccc2)C1,-1%,-3%,-8%,0%,1%
COc1cccc(C2C(C(=O)Nc3ccccc3)=C(C)Nc3nc(-c4ccccc4)nn32)c1OC (centres undefined),x,-8%,x,-8%,x
O=C(CSc1ccc(-c2ccco2)nn1)NCCc1ccccc1,-4%,5%,0%,11µM*,-13%
CC(=O)N(C)C1=C(O)c2ccccc2C(=O)C1=O,x,-2%,2%,4%,-7%
Nc1c(C(=O)NCc2ccco2)c2nc3ccccc3nc2n1Cc1ccc(F)cc1,u,-11%,30%,11µM*,0%
CCC(C(=O)NN1C(=O)c2ccccc2C1=O)c1ccccc1 (centres undefined),2%,-16%,36%,2%,-18%
CC(C)OC(=O)c1nn2c(C(F)(F)F)cc(-c3ccc(Br)o3)nc2c1Br,4%,u,-9%,20µM*,-23%
CCOc1cc(/C=C2\SC(=O)N(c3ccc(O)cc3)C2=O)ccc1O,10%,-5%,-6%,-8%,10µM*
O=C(Cc1cc(=O)[nH]c(=O)[nH]1)N1CCN(CCO)CC1,-8%,5%,18%,32µM*,-6%
COc1cc(C(=O)NC2CCCNC2)cc(OC)c1OC (centres undefined),2%,-2%,x,35µM*,-5%
O=C(Nc1ccccc1)C1=C(c2ccccc2)S(=O)(=O)CCS1(=O)=O,-5%,-3%,3%,0.25µM*,-34%
CC(C)(C)c1cc(NCCCn2ccnc2)n2ncc(-c3ccc(Cl)cc3)c2n1,1%,-6%,22µM*,-5%,56%

# Source: PubChem (National Center for Advancing Translational Sciences (NCATS))
